From PubChem BioAssay AID2202241 (National Center for Advancing Translational Sciences (NCATS), 2025)
Active and inactive are the calls of the source. How the calls were made is not given here. Square brackets hold non-standard residues; d marks the D form. Peptide text beside a SMILES is read from it. Dolaproine = CO[C@@H]([C@@H]1CCCN1)[C@@H](C)C(=O)O; Dil = CC[C@H](C)[C@H](NC)[C@@H](CC(=O)O)OC; NMeV = CN[C@H](C(=O)O)C(C)C

test: Identification of antibody-drug conjugate (ADC) payloads which are substrates of ATP-binding cassette drug efflux transporters: cell line panel data; conditions: 99 cancer cell line panel, CellTiter-Glo viability, 48 h; stronger effect = lower value
Description: Antibody-drug conjugates (ADCs) feature an antibody recognizing a specific protein joined to a potent toxic payload. Numerous antibody-drug conjugates have received FDA approval; however, clinical resistance arises. Resistance mechanisms include decreased expression or mutation of the antibody target, impaired payload release, or increased expression of ATP-binding cassette (ABC) efflux transporters associated with multidrug resistance. We therefore sought to characterize the activity of ADC payloads across a broad set of cancer cell lines. We performed a high-throughput screen with 27 common ADC payloads against a panel of 99 cell lines to assess sensitivity to various payloads. Duocarmycin DM and PNU-159682 were exquisitely toxic across the panel of cancer cell lines of varying origins. These findings highlight the potentially broad applicability of Duocarmycin DM and PNU-159682 as ADC payloads in future ADC development.
Compounds were sourced from Levena Biopharma (San Diego, CA), Selleck Chem (Houston, TX), ChemieTek (Indianapolis, IN), or Microsource Discovery Systems (Gaylordsville, CT). Cell line sources and culture conditions were as follows: CAL-27 (ATCC: CRL-2095) and Hs 766T (ATCC: HTB-134) were grown in DMEM media +10% FBS. RKO (ATCC: CRL-2577), A-427 (ATCC: […]), BT-20 (ATCC: HTB-19), Detroit562 (ATCC: CCL-138), HARA-B (Cytion: 300465), PA-1 (ATCC: CRL-1572), TCCSUP (ATCC: […]), UM-UC-3 (ATCC: CRL-1749), and WI-38 (ATCC: CCL-75) were grown in EMEM media +10% FBS. AGS (ATCC: CRL-1739) was grown in F12K media +10% FBS. JJN-3 (DSMZ: ACC 541) was grown in IMDM media +20% FBS. 769-P (ATCC: CRL-1933), 786-O (ATCC: CRL-1932), A-375 (ATCC: CRL-1619), A-431 (ATCC: CRL-1555), A-549 (ATCC: CCL-185), A2780 (Cytion: 300491), ACHN (ATCC: CRL-1611), BT-474 (ATCC: HTB-20), BT-549 (ATCC: HTB-122), CCRF-CEM (ATCC: CCL-119), Daudi (ATCC: CCL-213), HaCaT (Cytion: 300493), HCC38 (ATCC: CRL-2314), HCC827 (ATCC: CRL-2868), HCT15 (ATCC: CCL-225), HEL 92.1.7 (ATCC: TIB-180), Hs 352.Sk (ATCC: CRL-7250), Hs578T (ATCC: HTB-126), HT-1080 (ATCC: CCL-121), HuCC-T1 (Riken Bioresource Center: RCB1960), HuP-T3 (DSMZ: ACC 259), HuP-T4 (DSMZ: ACC 223), IM-9 (ATCC: CCL-159), JJ012 (Gift: Karina Galoian (University of Miami)), JM-1 (ATCC: CRL-10423), K-562 (ATCC: CCL-243), Kasumi-3 (ATCC: CRL-2725), KMS-12-BM (DSMZ: ACC 551), LOUCY (ATCC: CRL-2629), LoVo (ATCC: CCL-229), MCF-7 (ATCC: HTB-22), MDA-MB-231 (ATCC: HTB-26), MDA-MB-436 (ATCC: HTB-130), MDA-MB-468 (ATCC: HTB-132), MIA PaCa-2 (ATCC: CRL-1420), MM1.R (ATCC: CRL-2975), MM1.S (ATCC: CRL-2974), NALM-6 (ATCC: CRL-3273), NCI-H1299 (ATCC: CRL-5803), NCI-H1355 (ATCC: CRL-5865), NCI-H1395 (ATCC: CRL-5868), NCI-H1437 (ATCC: CRL-5872), NCI-H2122 (ATCC: CRL-5985), NCI-H2170 (ATCC: CRL-5928), NCI-H226 (ATCC: CRL-5826), NCI-H23 (ATCC: CRL-5800), NCI-H322M (NIH: NCI-60), NCI-H460 (ATCC: HTB-177), NCI-H522 (ATCC: CRL-5810), NCI-H929 (ATCC: CRL-3580), NIH 3T3 (ATCC: CRL-1658), OCI-M2 (DSMZ: ACC 619), OPM-2 (DSMZ: ACCC 50), OVCAR-3 (ATCC: HTB-161), OVCAR-4 (Gift: Phil Lorenzi MD Anderson), OVCAR-8 (Gift: Phil Lorenzi MD Anderson), Panc 10.05 (ATCC: CRL-2547), PANC-1 (ATCC: CRL-1469), Pfeiffer (ATCC: CRL-2632), PL45 (ATCC: CRL-2558), PSN1 (ATCC: CRL-3211), Raji (ATCC: CCL-86), RD (Gift: Mari Yohe NCI), RPMI-8226 (ATCC: CRM-CCL-155), RS4;11 (ATCC: CRL-1873), SK-BR-3 (ATCC: HTB-30), SK-MEL-28 (ATCC: HTB-72), SMS-CTR (Gift: Mari Yohe NCI), SNU-16 (ATCC: CRL-5974), SU-DHL-8 (ATCC: CRL-2961), SU.86.86 (ATCC: CRL-1837), SW1990 (ATCC: CRL-2172), SW403 (ATCC: CCL-230), SW480 (ATCC: CCL-228), SW579 (ATCC: HTB-107), T-47D (ATCC: HTB-133), T24 (ATCC: HTB-4), and U-937 (ATCC: CRL-1593.2) were grown in RPMI +10% FBS. U266B1 (ATCC: TIB-196) were grown in RPMI +15% FBS. ME-1 (ATCC: HB-119), MOLM-13 (DSMZ: ACC 554), AMO1 (DSMZ: ACC 538), MOLP-8 (DSMZ: ACC 569), MV4-11 (ATCC: CRL-9591), PL-21 (DSMZ: ACC 536), and L-363 (DSMZ: ACC 49) were grown in RPMI +20% FBS. […]

Row | Compound | viability AUC
1 | CC[C@H](C)[C@@H]([C@@H](CC(=O)N1CCC[C@H]1[C@H](OC)[C@@H](C)C(=O)N[C@@H](Cc1ccccc1)C(=O)O)OC)N(C)C(=O)[C@@H](NC(=O)[C@@H](NC)C(C)C)C(C)C (H-[NMeV]V[Dil][Dolaproine]F-OH) | 938 (active)
2 | CC(C)(C)OC(=O)Nc1ccc2[nH]c(C(=O)N3C[C@@H](CCl)c4c3cc(O)c3ccccc43)cc2c1 | 645 (active)
3 | CC[C@H](C)[C@@H]([C@H](N)CC(=O)N1CCC[C@H]1[C@H](OC)[C@@H](C)C(=O)N[C@@H](Cc1ccccc1)c1nccs1)N(C)C(=O)[C@@H](NC(=O)[C@H](C(C)C)N(C)C)C(C)C | 769 (active)
4 | CN(C)CCOc1ccc2[nH]c(C(=O)N3C[C@@H](CCl)c4c3cc(O)c3ccccc43)cc2c1 | 514 (active)
5 | CCN[C@H]1CO[C@@H](O[C@H]2[C@H](O[C@H]3C#C/C=C\C#C[C@]4(O)CC(=O)C(NC(=O)OC)=C3/C4=C\CSSSC)O[C@H](C)[C@@H](NO[C@H]3C[C@H](O)[C@H](SC(=O)c4c(C)c(I)c(O[C@@H]5O[C@@H](C)[C@H](O)[C@@H](OC)[C@H]5O)c(OC)c4OC)[C@@H](C)O3)[C@@H]2O)C[C@@H]1OC | 635 (active)
6 | COC(=O)c1cc2c3c(cc(O)c2[nH]1)N(C(=O)c1cc2cc(OC)c(OC)c(OC)c2[nH]1)CC3CCl (stereo unspecified) | 651 (active)
7 | CC[C@H](C)[C@@H]([C@H](N)CC(=O)N1CCC[C@H]1[C@H](OC)[C@@H](C)C(=O)N[C@@H](Cc1ccccc1)c1nccs1)N(C)C(=O)[C@@H](NC(=O)[C@@H](NC)C(C)C)C(C)C | 738 (active)
8 | CCN(C(C)=O)[C@H]1CO[C@@H](O[C@H]2[C@H](O[C@H]3C#C/C=C\C#C[C@]4(O)CC(=O)C(NC(=O)OC)=C3/C4=C\CSSSC)O[C@H](C)[C@@H](NO[C@H]3C[C@H](O)[C@H](SC(=O)c4c(C)c(I)c(O[C@@H]5O[C@@H](C)[C@H](O)[C@@H](OC)[C@H]5O)c(OC)c4OC)[C@@H](C)O3)[C@@H]2O)C[C@@H]1OC | 700 (active)
9 | COc1cccc2c1C(=O)c1c(O)c3c(c(O)c1C2=O)C[C@@](O)(C(=O)CO)C[C@@H]3O[C@H]1C[C@H]2[C@H](O[C@@H]3[C@@H](OC)OCCN32)[C@H](C)O1 | 549 (active)
10 | COc1ccc(C2=CN3C(=O)c4cc(OC)c(OCCCOc5cc6c(cc5OC)C(=O)N5C=C(c7ccc(N)cc7)C[C@@H]5C=N6)cc4N=C[C@H]3C2)cc1 | 762 (active)
11 | COc1cc2cc(c1Cl)N(C)C(=O)C[C@H](O)[C@]1(C)O[C@H]1[C@H](C)C1C[C@@](O)(NC(=O)O1)[C@H](OC)/C=C/C=C(\C)C2 | 1010 (active)
